Screening data (PubChem)
An excerpt weighted towards active compounds, which were near 2% of everything screened.
Arbovirus inh: antivirals against arbovirus infection, primary screen, cell-based, full library, 10K replicate subset; arbovirus infection cell-based antiviral screen; inhibition, % at 10 µM; hit rate 0.37% among 200,000; AID 1251, 2008; in the data active = inhibition above about 30%
Wee1 degr inh: Wee1 degradation inhibitors, primary screen, cell-based, HeLa, Wee1K328M-luciferase, luminescence; HeLa Luc-Wee1K328M stability; 100% = proteasome inhibitor MG132 effect; reporter increase, % at 5 µM; hit rate 1.2% among 220,000; Wee1-like protein kinase (Homo sapiens), P30291; AID 1321, 2008;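 active = activation above the mean of all tested compounds plus 3 SD, set per screening run, cut at about 8.8% in these data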;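 note: cells exposed to compound for 20 h before luminescence read; 0% = DMSO alone and 100% = MG132 at 30 µM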
PKD1 kinase inh: inhibitors of human PKD1 kinase, biochemical, fluorescence polarization | hit rate 0.056% among 200,000 | PKD1 kinase fluorescence polarization assay | AID 797, 2007 | inhibition, % (test concentration not listed) | Serine/threonine-protein kinase D1 (Homo sapiens), Q15139; in the data active = inhibition above about 50%
Target sequence (Q15139 whole entry, looked up): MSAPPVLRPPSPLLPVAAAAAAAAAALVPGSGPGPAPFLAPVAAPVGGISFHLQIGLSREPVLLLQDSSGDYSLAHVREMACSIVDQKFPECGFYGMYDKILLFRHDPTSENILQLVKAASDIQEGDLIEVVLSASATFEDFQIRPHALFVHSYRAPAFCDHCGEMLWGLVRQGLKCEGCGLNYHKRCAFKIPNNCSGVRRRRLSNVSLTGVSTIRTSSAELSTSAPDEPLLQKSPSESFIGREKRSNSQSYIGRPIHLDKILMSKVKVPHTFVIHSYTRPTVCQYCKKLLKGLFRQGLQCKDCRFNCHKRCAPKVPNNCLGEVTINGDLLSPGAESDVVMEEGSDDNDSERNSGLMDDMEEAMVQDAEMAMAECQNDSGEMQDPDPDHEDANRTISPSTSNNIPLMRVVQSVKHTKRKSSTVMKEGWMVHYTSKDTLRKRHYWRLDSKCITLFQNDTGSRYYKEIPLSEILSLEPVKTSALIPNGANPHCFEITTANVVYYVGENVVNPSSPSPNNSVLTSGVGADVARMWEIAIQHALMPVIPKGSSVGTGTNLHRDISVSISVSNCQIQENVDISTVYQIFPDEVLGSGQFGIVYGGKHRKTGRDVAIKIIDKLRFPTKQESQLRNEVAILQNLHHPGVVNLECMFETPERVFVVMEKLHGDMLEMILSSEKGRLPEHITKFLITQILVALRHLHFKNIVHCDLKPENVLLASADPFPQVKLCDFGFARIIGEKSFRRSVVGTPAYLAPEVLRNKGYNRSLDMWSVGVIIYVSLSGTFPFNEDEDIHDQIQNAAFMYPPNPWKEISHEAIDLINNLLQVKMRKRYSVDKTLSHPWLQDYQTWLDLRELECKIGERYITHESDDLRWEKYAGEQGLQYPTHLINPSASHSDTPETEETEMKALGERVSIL
Hsp70 activator: Hsp70 transcriptional activators, primary screen, cell-based, HeLa, Hsp70 promoter luciferase, luminescence, 10 µM | HeLa Hsp70 promoter luciferase reporter; scaled: vehicle 0, proteasome-inhibitor control 100% | activation, % at 10 µM | hit rate 0.04% among 200,000 | AID 1203, 2008;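 active = activation above the mean across all tested compounds plus 3 SD, cutoff set per campaign, cut at about 5.5% in these data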;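 note: 100% = MG132 at 30 µM as the positive control and 0% = DMSO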
HMGR II inh: inhibitors of E. faecalis class II HMGR, primary screen, biochemical, Enterococcus faecalis | purified E. faecalis HMGR, NADPH absorbance 340 nm kinetic | inhibition, % at 10 µM | hit rate 0.41% among 190,000 | AID 1066, 2008;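 active = inhibition above a set limit, the median over all tested compounds plus 3 SD, cut at about 9.5% in these data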;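 note: enzyme runs in reverse so mevalonate oxidation gives rising NADPH absorbance; 0% = complete reaction with DMSO and 100% = background rate lacking mevalonate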
Wee1 stab conf: Wee1 degradation inhibitors, confirmation, cell-based, HeLa, Wee1K328M-luciferase, luminescence, triplicate. shares compounds with Wee1 degr inh. HeLa Luc-Wee1K328M degradation; vehicle 0%, proteasome-blocked wells 100%. activation, % at 5 µM. hit rate 4% among 1,100. AID 1410, 2008; in the data active = activation above about 8.9%
An asterisk follows results filed as active; . = not tested or not shown.

SMILES	Arbovirus inh	Wee1 degr inh	PKD1 kinase inh	Hsp70 activator	HMGR II inh	Wee1 stab conf
Cc1ccc(NC(=O)COC(=O)[C@H](C)N2C(=O)C3CC=CCC3C2=O)cc1S(=O)(=O)N(C)C (some centres not stated)	-6.3	13.8*	6.1	-0.3	-7.6	4.0
CCOC(=O)C1=C(c2ccccc2)O/C(=C(/C#N)C(F)(F)F)S1	-36.9	24.1*	-5.7	1.1	0.6	87.2*
NC(=O)[C@@H]1CCCN1Cc1nc(-c2cccs2)no1	1.7	11.2*	-2.6	0.1	0.8	-0.7
CCN(CC)C(=O)c1sc2c(c1C)c(=O)n(-c1ccc(OC)cc1OC)c(=O)n2CC(=O)c1ccccc1	5.5	11.9*	-4.7	-0.4	-6.2	-1.0
Nc1nnc(-c2cccc([N+](=O)[O-])c2)o1	.	11.4*	.	.	.	2.0
CC(C)(C)C1=C(C#N)C(c2ccncc2)C(C#N)=C(N)O1 (configuration not stated)	0.3	4.0	-16.8	-0.4	0.7	.
CCOC(=O)CC(NC(=O)c1ccc(C)cc1)c1ccc(C)cc1 (configuration not stated)	-0.2	14.4*	-11.0	-0.5	-7.6	2.3
Cc1ccc(/C=C/C(=O)Nc2ccc(Oc3ccccc3)cc2)o1	-4.8	14.9*	0.2	-0.2	-3.1	2.1
O=C(O)CSc1nc2ccccc2c(=O)[nH]1	3.2	1.1	-1.0	-0.3	-3.2	.
CCOc1ccc(/C=C2\SC(=S)N(C(C(=O)O)c3ccccc3)C2=O)cc1OC (configuration not stated)	.	-1.0	.	.	.	.
Cc1cc(NC(=O)COC(=O)C(Cc2ccccc2)NC(=O)c2ccco2)no1 (configuration not stated)	8.3	21.5*	-9.0	-0.3	-9.4	-2.4
Cc1cc(C(=O)OCC(=O)Nc2cccnc2Cl)c2ccccc2n1	3.4	-2.1	-5.2	0.3	-4.8	.
COCCCN(CC(=O)Nc1ccc(N2CCOCC2)cc1)S(=O)(=O)c1ccc(Cl)cc1	10.8	-0.5	-8.6	-0.3	1.6	.
CCC(C)NC(=O)CNC(=S)N(Cc1ccccc1F)C1CCCCC1 (configuration not stated)	4.7	-3.1	-1.4	-0.1	0.8	.
Cc1ccc(/C=C/C(=O)Nc2ccc([N+](=O)[O-])cc2)o1	4.7	0.3	2.7	0.0	0.7	.
COc1ccc(CNC(=O)c2ccc(C(C)(C)C)cc2)cc1	-3.5	3.0	-10.5	0.1	-1.7	.
Cn1c(CCc2ccc(N)cc2)nc2ccccc21	-3.3	17.7*	6.6	0.1	-5.9	3.7
Cc1ccc(C(=O)NNC(=S)NC(=O)COc2ccccc2)cc1	-26.7	14.5*	-9.2	-0.2	-7.0	2.5
COc1ccc(Br)cc1S(=O)(=O)NCCCN1CCOCC1	7.2	-2.6	5.7	0.0	-7.9	.
Cc1nnc(SCC(=O)NNC(=O)CC#N)[nH]c1=O	0.7	-3.9	0.8	-0.5	-4.0	.
CCOC(=O)C1(CCCc2ccccc2)CCN(C(=O)Cc2nonc2C)CC1	17.3	5.2	-9.4	-0.3	-0.3	.
COc1cccc2cc(C(=O)NNC(=O)c3ccc(Br)cc3)c(=O)oc12	5.3	-0.7	2.0	-0.1	-8.0	.
Cc1nc(Nc2ccccc2Cl)sc1C(=O)Nc1ccccc1	-10.6	16.8*	-6.8	0.0	-6.4	2.1
Oc1ccccc1C1Nc2cccc3cccc(c23)N1	-0.6	-1.2	4.0	-0.1	-6.3	.
CC1CCCC(NC(=O)COC(=O)c2cc(S(=O)(=O)N3CCCCC3)ccc2N2CCOCC2)C1C (configuration not stated)	-11.0	3.0	47.8	0.2	-6.1	.
SMILES	Arbovirus inh	Wee1 degr inh	PKD1 kinase inh	Hsp70 activator	HMGR II inh	Wee1 stab conf
COc1ccc(-n2nnnc2SCC(=O)Nc2nnn(C)n2)cc1	4.0	10.9*	-3.7	-0.1	-7.7	-1.9
O=[N+]([O-])c1ccc(Sc2cccc3cccnc23)c([N+](=O)[O-])c1	-17.5	15.9*	6.4	-0.2	-0.6	-1.5
O=C(N/N=C/c1cc(Br)c(O)c(Br)c1)c1cccc(C(F)(F)F)c1	-4.5	12.2*	-1.1	-0.3	-0.4	1.6
O=C(NCCCn1ccnc1)/C(=C\c1cccnc1)NC(=O)c1ccccc1F	0.9	20.9*	-5.0	-0.3	-4.9	-2.1
CC(O)C(NS(=O)(=O)c1ccc(Cl)cc1)C(=O)OCC(=O)Nc1cccnc1Cl (configuration not stated)	-2.5	19.7*	-5.7	-0.1	-6.3	-1.3
O=C1CCC(/C=C/c2ccccc2)=NN1Cc1ccc(F)cc1	0.1	-1.1	7.7	-0.4	-9.1	.
Cc1ccc(NC(=O)CCCCCCCCCCC2COCCO2)c(C)c1 (configuration not stated)	3.0	-0.3	-7.0	-0.1	-2.1	.
CCN(CC)c1cc(C)c(C#N)c2nc3ccccc3n12	.	0.1	.	.	.	.
Cc1ccccc1NC(=O)c1ccc(CN(c2ccccc2)S(=O)(=O)c2ccccc2)cc1	-2.7	1.7	-3.4	-0.2	-4.2	.
COc1ccc(N2CCN(C(=O)CCN3C(=S)NC(C)(C)CC3C)CC2)cc1 (configuration not stated)	8.1	11.0*	-3.7	0.2	-0.5	3.4
CC(=O)Nc1cccc(-c2csc(Nc3ncccn3)n2)c1	-3.0	13.3*	0.6	0.3	-6.3	5.2
CCN(CC)Cc1c(O)c(Cl)cc2c3c(c(=O)oc12)CCCC3	19.0	-0.4	2.0	-0.3	-10.3	.
CCN(CC)CCn1c(SCC(=O)Nc2cccc(OC)c2)nc2c(sc3ccccc32)c1=O	-8.5	11.8*	-5.5	-0.1	-3.2	4.7
Cn1c(=O)c2c(ncn2CCC(=O)N/N=C/c2ccncc2)n(C)c1=O	.	-2.1	.	.	.	.
Cc1nnc(SCC(=O)NCc2ccc(F)cc2)[nH]c1=O	0.5	11.1*	-0.1	-0.3	-1.8	2.1
CC(=O)Nc1ccc(C(O)(C(F)(F)F)C(F)(F)F)cc1	8.4	12.0*	-3.1	-0.3	-4.2	2.0
COc1ccc(OC)c2[nH]c(=O)c(CCNC(=O)CC(C)C)cc12	5.3	11.0*	-4.2	-0.2	-3.6	0.3
Cc1sc2nc(-c3ccccc3)oc(=O)c2c1C	6.1	-2.1	-6.5	0.1	2.3	.
Cc1cccc2sc(N(CCCN(C)C)C(=O)c3cc4ccccc4oc3=O)nc12	-13.8	2.5	-9.7	-0.3	-1.4	.
Cc1[nH][nH]c(=O)c1C(c1ccc([N+](=O)[O-])cc1)c1c(C)[nH][nH]c1=O	.	10.9*	.	.	.	0.3
CCCCCCCN1C2=NCCCN2c2ccccc21	-6.8	-1.5	-8.6	0.1	-3.0	.
O=C(Cc1ccccc1)Nc1ccccc1N1CCOCC1	2.0	21.4*	9.0	-0.4	1.9	1.4
NS(=O)(=O)c1ccc(CNC(=S)NC2CCCCC2)cc1	.	0.6	.	.	.	.
O=S(=O)(NC1CCCCC1Oc1ccccc1)c1ccccc1 (configuration not stated)	10.1	5.2	-3.7	-0.3	0.2	.
